Bioassay records deposited in PubChem by several laboratories.
The list is not random: actives were taken first. Their share in the collection is about 4.2%.
V-ATPase pH = regulators of yeast V-ATPase proton pumping, primary screen, pHLuorin cytosolic pH fluorescence; S. cerevisiae; response, % at 10 µM; 350,000 tested, 0.37% active; in the data active means response mostly above about 7.3%, no sharp cut-off; inactive means mostly below about 5.4%; further: actives read high
tim23-1 inh = growth inhibitors of tim23-1 mutant yeast, primary screen, luminescence, uHTS; S. cerevisiae tim23-1 growth, BacTiter-Glo luminescence, 24 h; inhibition, % at 20 µM; 330,000 tested, 1.3% active;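 active means growth inhibition of the mutant yeast at or above 50%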;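 further: temperature-sensitive mutant grown at 25 °C; plate controls were DMSO-treated mutant yeast for no effect and medium wells lacking yeast for full effect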
NALP1 yeast inh = NALP1 inflammasome inhibitors in reconstituted yeast, colorimetric, S. cerevisiae, triplicate retest. S. cerevisiae NALP1/ASC/caspase-1 growth, X-gal OD620, 72 h. inhibition, % at 10 µM. 280,000 tested, 0.61% active. AID 2071, 2009; in the data active means inhibition mostly above about 24%, no sharp cut-off; inactive means mostly below about 32%
TIM10 inh = growth inhibitors of isogenic TIM10 control yeast, primary screen, counter-screen for tim10-1 yeast inhibitor project, luminescence, uHTS; 330,000 tested, 1.4% active; AID 463195, 2010; S. cerevisiae TIM10 strain growth, BacTiter-Glo luminescence, 24 h; inhibition, % at 10 µM;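 active means inhibition of 40% or more at the single tested concentration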;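 further: wild-type TIM10 isogenic control strain grown at permissive 25 °C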
tim10-1 inh = growth inhibitors of tim10-1 mutant yeast, primary screen, luminescence, uHTS; S. cerevisiae tim10-1 ts strain growth, BacTiter-Glo, 24 h; inhibition, % at 20 µM; 330,000 tested, 2.2% active;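 active means inhibition of at least 40%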;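 further: mutant grown at 25 °C; 0% = DMSO wells with yeast and 100% = wells holding no yeast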
NLRP3 yeast inh = NALP3 inflammasome inhibitors in reconstituted yeast, primary screen, luminescence, uHTS; Yeast reconstituted NLRP3/ASC/caspase-1, beta-gal luminescence, 24 h; AID 2825, 2010; inhibition, % at 10 µM; 330,000 tested, 0.39% active;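 active means inhibition of 50% or more; inactive means inhibition below 50%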;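 further: plate controls were induced DMSO wells for no effect and uninduced yeast grown without galactose for full effect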
tim10-1 conf = growth inhibitors of tim10-1 mutant yeast, confirmation, single concentration, luminescence, S. cerevisiae; shares compounds with tim10-1 inh; S. cerevisiae tim10-1 ts strain growth, BacTiter-Glo, 24 h; inhibition, % at 20 µM; 7,400 tested, 56% active; AID 463213, 2010;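 active means inhibition of yeast growth at or above a set limit in either of two repeat tests at 20 µM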;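 further: tim10-1 mutant grown at permissive 25 °C to find synthetic lethal compounds; 0% = DMSO yeast wells and 100% = medium wells without yeast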
Starred values were filed as active, the others as inactive.

Cc1nc([N+](=O)[O-])c(C(=O)OCc2cccc(Br)c2)n1C was read as V-ATPase pH 0.2, tim23-1 inh 9.8, NALP1 yeast inh 6.9, TIM10 inh 7.2, tim10-1 inh 43.2*, NLRP3 yeast inh 17.5 and tim10-1 conf 32.6*.
Screening CCOc1ccccc1C(=O)N1CCN(c2ccc(C(F)(F)F)cn2)CC1 returned V-ATPase pH -1.1, tim23-1 inh 25.0, NALP1 yeast inh -9.7, TIM10 inh 7.1, tim10-1 inh 19.4 and NLRP3 yeast inh 14.9.
For O=C1c2cccnc2C(Nc2ccc(Br)cc2)N1Cc1cccs1 (centres undefined) the results were V-ATPase pH -0.8, tim23-1 inh 15.3, NALP1 yeast inh 12.7, TIM10 inh 33.8, tim10-1 inh 41.1*, NLRP3 yeast inh 19.8 and tim10-1 conf 23.4.
For C/C(=N\NC(=S)NC1CCCCC1)c1ccc(C#N)cc1 the results were V-ATPase pH -1.3, tim23-1 inh 23.3, NALP1 yeast inh 20.8, TIM10 inh 27.9, tim10-1 inh 28.3 and NLRP3 yeast inh 6.5.
CCCc1cc(=O)oc2cc(OCC(=O)N3CCOCC3)c(Cl)cc12 was read as V-ATPase pH -4.7, tim23-1 inh 9.8, NALP1 yeast inh 3.0, TIM10 inh -4.0, tim10-1 inh 3.1 and NLRP3 yeast inh -9.3.
Oc1[nH]c2c(Cl)cc(Cl)cc2c1N=NC(=S)NCC1CCCO1 (centres undefined) was read as V-ATPase pH -2.5, tim23-1 inh 32.3, NALP1 yeast inh 6.4, TIM10 inh 25.0, tim10-1 inh 46.3*, NLRP3 yeast inh 23.6 and tim10-1 conf 20.4.
Cc1ccc(N=Nc2c(O)n(CN3CCOCC3)c3ccccc23)cc1 was read as V-ATPase pH -4.6, tim23-1 inh 13.4, NALP1 yeast inh 5.4, TIM10 inh 30.0, tim10-1 inh 43.7*, NLRP3 yeast inh 24.6 and tim10-1 conf 32.5*.
For O=[N+]([O-])CC(c1ccccc1)P(=O)(c1ccccc1)c1ccccc1 (centres undefined) the results were V-ATPase pH -2.7, tim23-1 inh 28.3, NALP1 yeast inh -7.8, TIM10 inh 0.4, tim10-1 inh 40.6*, NLRP3 yeast inh -2.2 and tim10-1 conf 14.5.
`O=C(CCc1ccccc1)C(=O)N1CCCC(C(=O)c2cccc(Cl)c2)C1` (centres undefined) gave V-ATPase pH 1.1, tim23-1 inh 22.9, NALP1 yeast inh -1.3, TIM10 inh 25.1, tim10-1 inh 40.0*, NLRP3 yeast inh 22.2 and tim10-1 conf 27.8.
Screening O=C(c1ccco1)N1CCN(CCOCCOc2cccc3ccccc23)CC1 returned V-ATPase pH 0.4, tim23-1 inh 13.7, NALP1 yeast inh -17.5, TIM10 inh 11.7, tim10-1 inh 9.8 and NLRP3 yeast inh 32.8.
For CCOC(=O)[C@H]1[C@H]2COc3cc(OC)ccc3[C@@H]2N2C(=O)c3cc(OC)c(OC)cc3NC(=O)[C@@]12C the results were V-ATPase pH 0.6, tim23-1 inh 0.0, TIM10 inh -1.5, tim10-1 inh 8.6 and NLRP3 yeast inh 3.9.
Screening C/C=C(/C(=C/C)c1ccc(O)cc1)c1ccc(O)cc1 returned V-ATPase pH -3.9, tim23-1 inh 49.7, NALP1 yeast inh 3.9, TIM10 inh 38.9, tim10-1 inh 44.2*, NLRP3 yeast inh -18.0 and tim10-1 conf 43.1*.
For Cc1c(C(=O)NC2CCCc3ccccc32)oc2ccccc12 (centres undefined) the results were V-ATPase pH 2.5, tim23-1 inh 30.6, NALP1 yeast inh 16.8, TIM10 inh 35.4, tim10-1 inh 44.6*, NLRP3 yeast inh 17.9 and tim10-1 conf 38.4*.
Cn1c(CNC(=O)CCNC(=O)c2ccc(F)c(F)c2)cc(=O)n(C)c1=O was read as V-ATPase pH 2.1, tim23-1 inh 13.0, NALP1 yeast inh 17.3, TIM10 inh 10.0, tim10-1 inh 19.8 and NLRP3 yeast inh 22.8.
CC1CCN(C(=S)Nc2ccc(SC(F)F)cc2)CC1 was read as V-ATPase pH 1.0, tim23-1 inh 10.4, NALP1 yeast inh 19.3, TIM10 inh 13.2, tim10-1 inh 16.1 and NLRP3 yeast inh 21.9.
`C[C@@H]1CC=C[C@H]2[C@H]1C(=O)N(Cc1ccccc1)[C@H]2c1ccoc1` gave V-ATPase pH -0.7, tim23-1 inh 5.5, NALP1 yeast inh -45.3, TIM10 inh -1.9, tim10-1 inh 49.9*, NLRP3 yeast inh -20.7 and tim10-1 conf 34.4*.
CCNC(=O)COc1ccc(/C=C2\COc3ccccc3C2=O)cc1OC was read as V-ATPase pH 2.9, tim23-1 inh 39.3, NALP1 yeast inh 13.3, TIM10 inh 35.8, tim10-1 inh 46.0*, NLRP3 yeast inh 13.8 and tim10-1 conf 29.0.
`COc1ccccc1C#CC1=CC(=O)C[C@H](c2ccc(F)cc2)C1` gave V-ATPase pH 2.1.
`O=C(c1cc(C2CC2)nn1-c1ccccc1)N1CCN(c2ccccn2)CC1` gave V-ATPase pH 2.7, tim23-1 inh 30.1, TIM10 inh 12.6, tim10-1 inh 41.8*, NLRP3 yeast inh 18.0 and tim10-1 conf 3.5.
Screening C=C1CC[C@@H]2[C@](C)(CO)[C@H](O)CC[C@@]2(C)[C@@H]1/C=C/C1=CCOC1=O returned V-ATPase pH -2.7, tim23-1 inh 20.7, NALP1 yeast inh -2.6, TIM10 inh 2.5, tim10-1 inh 97.9*, NLRP3 yeast inh 12.9 and tim10-1 conf 4.8.
Screening C/C(=N\NC(N)=S)c1ccc2c(c1)OCCO2 returned V-ATPase pH -3.5, tim23-1 inh 10.5, NALP1 yeast inh 2.3, TIM10 inh -3.5, tim10-1 inh 16.8 and NLRP3 yeast inh 16.4.
CC(C)(O)C#Cc1ccc(CN2CCC(n3nccc3NC(=O)C3CC3)CC2)cc1 was read as V-ATPase pH -2.0, tim23-1 inh -12.6, NALP1 yeast inh 5.5, TIM10 inh -5.1, tim10-1 inh 6.5 and NLRP3 yeast inh 4.9.
Screening Cc1nc([N+](=O)[O-])c(Br)n1CC(=O)c1ccc(Cl)cc1 returned V-ATPase pH -1.5, tim23-1 inh 30.8, NALP1 yeast inh 58.0, TIM10 inh 38.7, tim10-1 inh 43.4*, NLRP3 yeast inh 11.4 and tim10-1 conf 38.0*.
COc1ccc(CN2CCN(c3nc4ccccc4s3)CC2)cc1 was read as V-ATPase pH -2.9, tim23-1 inh 24.8, NALP1 yeast inh 9.3, TIM10 inh 27.0, tim10-1 inh 15.0 and NLRP3 yeast inh 1.8.
